Screen size: about 1,200 compounds; about 210 (18%) were called active. Rule as the data show it: active = inhibition above about 30%; inactive = the rest. Only a sample is shown.
test: HTRF signal interference by compounds, confirmation, artefact control for SUMOylation inhibitor project, biochemical, uHTS (AID 2069); details: HTRF interference counterscreen, fluorescence, at 35 µM, stronger effect = higher value

Compound | inhibition
COc1ccc(C2C(C(C)=O)=C(O)C(=O)N2C)c(OC)c1 (stereo unspecified) | -3.35% (inactive)
CC(C)N1C(=O)CC(Nc2cccc3cccc(N)c23)C1=O (stereo unspecified) | -13.8% (inactive)
O=C(N/N=C/c1ccc(-c2ccc(Cl)c(C(=O)O)c2)o1)c1cc2c(ccc3ccccc32)o1 | 50.7% (active)
Cc1ccc(Cn2nnnc2CN2CCC(NC(=O)C(C)(C)C)CC2)cc1 | 5.15% (inactive)
COCCCNC(=O)c1cccn2c(=O)c3cc4ccccc4cc3nc12 | 13.3% (inactive)
COc1ccc(S(=O)(=O)C(C#N)c2nc3ccccc3nc2N2CCCC(C)C2)cc1 (stereo unspecified) | 13.2% (inactive)
C=CCc1cccc(/C=N/NC(=O)CNc2cccc3ccccc23)c1O | 4.7% (inactive)
CC(=O)NC1C(=O)N(CCN2CCOCC2)c2ccc(F)cc21 (stereo unspecified) | 28.6% (inactive)
N=C1/C(=C/c2cccn2Cc2ccc(Cl)cc2)C(=O)N=C2SC=CN12 | 18.8% (inactive)
C/C(=N\OCc1nc2ccccc2c(=O)n1/N=C/c1cc([N+](=O)[O-])ccc1O)c1ccccc1 | -16.2% (inactive)
Cc1oc2c(c1C(=O)O)C(=O)c1ccccc1C2=O | -5.95% (inactive)
COc1ccc(C2C3=C(CCCC3=O)Nc3c(-c4ccccc4)c(C)nn32)cc1 (stereo unspecified) | 46.6% (active)
NN1C(=O)/C(=C\c2ccco2)SC1=S | 4.75% (inactive)
Cc1n[nH]c(=S)n(NC(=O)/C=C/C(=O)Nn2c(=S)[nH]nc(C)c2=O)c1=O | 51.5% (active)
Cc1cccc(/C=N/NC(=O)C(C)Nc2cccc3ccccc23)n1 (stereo unspecified) | 1.6% (inactive)
COC(=O)c1ccccc1NC1=C/C(=N\S(=O)(=O)c2cccs2)c2ccccc2C1=O | 1.7% (inactive)
CCCN(C(=O)c1cc2c(s1)CCC2)c1c(N)n(Cc2ccccc2)c(=O)[nH]c1=O | -3.9% (inactive)
CCOc1ccccc1Oc1c(C)oc2c(CN3CCN(C)CC3)c(O)ccc2c1=O | 40.3% (active)
COc1c(C)oc2cc(O)ccc2c1=O | 41% (active)
CCN(CC)S(=O)(=O)c1ccc(O)c(NC(=O)c2cc(-c3cc(OC)c(OC)c(OC)c3)nc3ccccc23)c1 | 16.9% (inactive)
O=C(Nc1ccc2nc3ccccc3nc2c1)c1ccc(Br)cc1 | 20.6% (inactive)
Nc1c(N2CCOCC2)cc(Cl)c2nonc12 | 3% (inactive)
Cc1cc(=O)n2[nH]c(N)c(N=Nc3ccccc3F)c2n1 | -14.7% (inactive)

Compound | inhibition
O=C(N=Nc1c(O)[nH]c2ccc([N+](=O)[O-])cc12)c1ccccc1Cl | 7.65% (inactive)
CCCCC(=O)NC(c1ccccc1Cl)c1ccc2cccnc2c1O (stereo unspecified) | -42.6% (inactive)
O=C(Nc1nnc(-c2ccccc2SCc2ccccc2F)s1)Nc1ccccc1F | 0.75% (inactive)
O=C1/C(=C/c2coc3ccc(O)cc3c2=O)SC(=S)N1c1ccccc1 | 4.9% (inactive)
CC(C)CC(=O)Nc1ccc(C(=O)Cn2nc(C(=O)O)c3ccccc3c2=O)cc1 | -7.35% (inactive)
CC(=O)Oc1c(/C=C(\C#N)C(N)=O)[nH]c2ccccc12 | -17.9% (inactive)
O=C1Nc2ccc([N+](=O)[O-])cc2C1=Nc1cccc(CO)c1 | 3.75% (inactive)
CSCC[C@H](NC(=O)Cc1c(C)c2c(cc(C)c3c(C)c(C)oc32)oc1=O)C(=O)O | 48.5% (active)
Fc1ccc(-c2nc3cnccn3c2NC2CCCC2)cc1 | 57.9% (active)
CC(C)Cn1c(N)c(C(=O)NCc2cccs2)c2nc3ccccc3nc21 | 25.2% (inactive)
Cc1ccc(/C=C2\SC(=S)N(/N=C/c3cc([N+](=O)[O-])ccc3O)C2=O)o1 | -7.65% (inactive)
CC1=C(C(=O)Nc2ccccc2)C(c2ccc(C)cc2)N=C(Nc2nc3ccccc3o2)N1 (stereo unspecified) | 10.2% (inactive)
COc1cc(NS(=O)(=O)c2ccc(NC(=S)NC(=O)/C=C/c3ccco3)cc2)ncn1 | 25.8% (inactive)
O=C(NNC(=O)c1sc2ccccc2c1Cl)Nc1ccc(Cl)cc1 | -5% (inactive)
COc1cc(/C=C2\C(=O)N(c3ccc(S(N)(=O)=O)cc3)N=C2C)ccc1OC(=O)c1ccco1 | 19.1% (inactive)
O=c1cc(-c2ccc(F)cc2)[nH][nH]1 | -7.15% (inactive)
N=c1c(S(=O)(=O)c2ccc(Br)cc2)cc2c(=O)n3ccccc3nc2n1Cc1ccco1 | -13.2% (inactive)
CCc1cc2c(=O)nc3n(c2s1)Cc1ccccc1/C3=C(/O)c1cccc([N+](=O)[O-])c1 | 17% (inactive)
CCOC(=O)Cn1c(=NC(=O)c2sc3ccccc3c2Cl)sc2cc(S(N)(=O)=O)ccc21 | 8.1% (inactive)
c1cc(Nc2ncnc3sc4c(c23)CCC4)ccn1 | 42.9% (active)
CCOC(=O)c1c(C)oc2c1c(C=NCCO)c(O)c1ccccc12 | 5.4% (inactive)
CCn1c(NC(=O)c2ccccc2)nc2ccccc21 | 1.3% (inactive)
[O-]/C(=C(\C(=S)Nc1cccc2ccccc12)[n+]1ccccc1)c1ccc(Cl)s1 | -8.3% (inactive)

Compound | inhibition
CCOCCCNC1=C(Cl)C(=O)c2ccccc2C1=O | -7.4% (inactive)
COc1ccc(-n2c(N)c(C(=O)NCC3CCCO3)c3nc4ccccc4nc32)c(OC)c1 (stereo unspecified) | 24.9% (inactive)
O=C(CC1Nc2cccc3cccc(c23)NC1=O)Nc1ccccc1 (stereo unspecified) | -22.9% (inactive)
CCc1ccc2nc(NC(=O)c3ccc4c(=O)[nH]c(CN5CCOCC5)nc4c3)sc2c1 | 29.9% (inactive)
O=C(NC1(O)C(=O)c2ccccc2C1=O)c1ccccc1 | 57.5% (active)
O=C(CC1S/C(=N/N=C/C=C/c2ccccc2)NC1=O)Nc1ccc(Cl)c(Cl)c1 (stereo unspecified) | -11.6% (inactive)
CCCCOc1ccc(/C=C/C(=O)Nc2ccc(C(N)=O)cc2)cc1 | 10.9% (inactive)
COc1ccccc1Oc1c(C)oc2cc(OC(=O)c3ccco3)ccc2c1=O | 36.7% (active)
CCc1nn(CC(=O)NC(C)CCc2ccccc2)c(=O)c2cc3cc(F)ccc3n12 (stereo unspecified) | 16.4% (inactive)
COc1ccccc1-n1cnc2c(c1=O)c1nc3ccccc3nc1n2-c1ccc(C)c(C)c1 | 2% (inactive)
CCC(=O)OCCNc1cc(Sc2nccn2C)c2nonc2c1[N+](=O)[O-] | 8.05% (inactive)
O=C(/C=C/c1ccco1)Nc1cccc2cccnc12 | 2.9% (inactive)
O=C(NNc1cc(N2CCOCC2)nc(N2CCOCC2)n1)c1ccc([N+](=O)[O-])cc1 | 1.6% (inactive)
CCOc1ccc(NC(=O)c2ccc(NC(=O)c3ccc(CN4CCOCC4)cc3)cc2)cc1 | 5.55% (inactive)
CC(C)=CCC1=C(OCC(=O)O)C(=O)c2ccccc2C1=O | -6.2% (inactive)
COc1ccc(OC)c(S(=O)(=O)NCCc2cn3ccsc3n2)c1 | -8.15% (inactive)
COc1ccc2oc(=O)c(C(=O)NCc3ccco3)cc2c1 | 48.4% (active)
COc1cc(/C=C2/C(=O)N(c3ccccc3)N=C2C)ccc1OS(=O)(=O)c1ccccc1 | -23.2% (inactive)
CCCc1cc(=O)oc2cc(OCC(=O)Nc3ccc(S(N)(=O)=O)cc3)ccc12 | 21.4% (inactive)
O=C1CC(N2CCOCC2)=NN1c1ccc([N+](=O)[O-])cc1 | -12.8% (inactive)
CN(C)/C=C1\Oc2ccc3ccccc3c2C1=O | -6.85% (inactive)
Cc1occc1C(=O)N1CCN(c2ccccc2)CC1 | 0.55% (inactive)
Cc1ccc(-c2nn(-c3ccccc3)cc2/C=C2\SC(=S)N(CCCCCC(=O)O)C2=O)o1 | 37% (active)

Compound | inhibition
Nc1c(C(=O)N/N=C/c2cccnc2)oc2nc(-c3ccco3)cc(-c3ccco3)c12 | 20% (inactive)
CCOc1cc(CNc2ccccc2SC)ccc1O | -6.3% (inactive)
Cc1ccc(-c2cc(-c3ccccc3O)nc(N/N=C/c3cccnc3)n2)cc1 | 52.2% (active)
Cc1ccc(C(=O)c2c3ccc(N)cc3nn2CCC(N)=O)cc1 | 14.2% (inactive)
COc1ccc2oc(=O)c(C(=O)NCC3CCCO3)cc2c1 (stereo unspecified) | 40.9% (active)
CCOc1ccc(N2CC(C(=O)NCc3ccc(F)cc3)CC2=O)cc1 (stereo unspecified) | 34.9% (active)
Cc1nn(-c2ccccn2)c2c1C(=O)C(Br)CC2 (stereo unspecified) | -0.05% (inactive)
O=C(Nc1ccc(F)cc1)C(=O)c1c(O)[nH]c2ccc([N+](=O)[O-])cc12 | -2.85% (inactive)
Cc1cc2oc(C(=O)Nc3ccc(S(=O)(=O)Nc4nccs4)cc3)cc(=O)c2cc1Cl | -9.2% (inactive)
O=[N+]([O-])c1c(NCCO)cc(N2CCCCCC2)c2nonc12 | 22.4% (inactive)
CCOC(=O)Cn1c2ccccc2c2nc3ccccc3nc21 | 25.7% (inactive)
Cc1nc2ccc(NC(=O)NCc3ccco3)cc2s1 | 31.5% (active)
O=C(NCCc1csc(-c2ccccc2)n1)c1c(F)cccc1Cl | -9.35% (inactive)
Cc1cc(Br)ccc1-n1[nH]c(C)c(C=Nc2cccc3nsnc23)c1=O | 14.9% (inactive)
COCCn1c(-c2ccco2)nc2nc3ccccc3nc21 | 12.7% (inactive)
CCCCCn1c(N)c(C#N)c2nc3ccccc3nc21 | 16.7% (inactive)
Cc1cc(/C=C2\C(=O)NN(c3ccccc3)C2=O)c(C)n1-c1ccccc1O | -1.5% (inactive)
COc1cccc(/C=N/NC(=O)C(=O)N/N=C/c2cccc(OC)c2O)c1O | 48% (active)
NC(=O)CC(NC(=O)Cc1cccc2ccccc12)c1ccc(NC2CCCCCC2)c([N+](=O)[O-])c1 (stereo unspecified) | 6.15% (inactive)
S=c1[nH]nc(-c2cc(-c3ccccc3)n[nH]2)n1/N=C/c1c(Cl)cccc1Cl | 6.95% (inactive)
O=C(Nc1ccccc1)c1ccccc1CCc1ccccc1 | 2.45% (inactive)
COc1cc(/C=C(\C#N)C(=O)Nc2cccc(C(=O)O)c2)ccc1OCc1ccc(Cl)cc1 | 19.7% (inactive)

Reference: PubChem BioAssay AID2069 (Sanford-Burnham Center for Chemical Genomics, 2009)
